Experimental data from PubChem BioAssay AID1159580 (chemical genetic matrix, 2015).
The whole screen tested about 5,500 compounds, of which about 2,000 (36%) were called active. Inconclusive results (about 18%) are left out. Rule as the data show it: active = normalized growth mostly below about 0.91 (no sharp cut-off); inconclusive = no clear call, values can overlap the other calls; inactive = mostly above about 0.92. Some of the results follow.

Test: chemical genetic growth profiling, strain panel (AID 1159580);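 also: tested at 20 µM; growth read once vehicle control cultures reached saturation at 30 °C; 1 = growth at the plate median or of vehicle wells; lower values mean less growth of the strain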
Conditions: growth OD

Measured: normalized growth

CC1(C)O[C@@H]2CC3C4CCC5=CC(=O)C=C[C@]5(C)[C@@]4(F)[C@@H](O)C[C@]3(C)[C@]2(C(=O)CO)O1 (some centres not stated)
inactive: S. cerevisiae deletion strains, locus YJR075W, strain HOC1, stronger effect = lower value 1.01 | S. cerevisiae deletion strains, locus YKL009W, strain mrt4, stronger effect = lower value 1.01 | S. cerevisiae deletion strains, locus YKL068W, stronger effect = lower value 0.999 | S. cerevisiae deletion strains, locus YKL085W, strain MDH1 (second series), stronger effect = lower value 0.996 | S. cerevisiae deletion strains, locus YKL085W, strain MDH1, stronger effect = lower value 0.996 | S. cerevisiae deletion strains, locus YKL160W, strain elf1, stronger effect = lower value 0.968 | S. cerevisiae deletion strains, locus YKL190W, strain CNB1, stronger effect = lower value 1.02 | S. cerevisiae deletion strains, locus YKR001C, strain vps1, stronger effect = lower value 1.01 | S. cerevisiae deletion strains, locus YKR026C, strain gcn3, stronger effect = lower value 1.01 | S. cerevisiae deletion strains, locus YKR091W, strain srl3, stronger effect = lower value 0.992 | S. cerevisiae deletion strains, locus YLL001W, strain dnm1, stronger effect = lower value 1.01 | S. cerevisiae deletion strains, locus YLL026W, stronger effect = lower value 0.982 | S. cerevisiae deletion strains, locus YLL041C, strain sdh2, stronger effect = lower value 0.999 | S. cerevisiae deletion strains, locus YLR027C, strain aat2, stronger effect = lower value 1 | S. cerevisiae deletion strains, locus YLR039C, strain RIC1, stronger effect = lower value 1.01 | S. cerevisiae deletion strains, locus YLR058C, strain SHM2, stronger effect = lower value 1.02 | S. cerevisiae deletion strains, locus YLR102C, strain apc9, stronger effect = lower value 0.998 | S. cerevisiae deletion strains, locus YLR113W, strain HOG1, stronger effect = lower value 0.984 | S. cerevisiae deletion strains, locus YLR221C, strain rsa3, stronger effect = lower value 0.974 | S. cerevisiae deletion strains, locus YLR258W, strain gsy2, stronger effect = lower value 0.979 | S. cerevisiae deletion strains, locus YLR262C, strain YPT6 (second series), stronger effect = lower value 1.01 | S. cerevisiae deletion strains, locus YLR262C, strain YPT6, stronger effect = lower value 1.03 | S. cerevisiae deletion strains, locus YLR268W, strain sec22, stronger effect = lower value 1 | S. cerevisiae deletion strains, locus YLR320W, strain mms22, stronger effect = lower value 0.96 | S. cerevisiae deletion strains, locus YLR330W, strain CHS5, stronger effect = lower value 1.01 | S. cerevisiae deletion strains, locus YLR342W, strain FKS1 (second series), stronger effect = lower value 1.01 | S. cerevisiae deletion strains, locus YLR342W, strain FKS1, stronger effect = lower value 0.986 | S. cerevisiae deletion strains, locus YLR357W, strain rsc2, stronger effect = lower value 0.948 | S. cerevisiae deletion strains, locus YLR370C, strain arc18, stronger effect = lower value 0.996 | S. cerevisiae deletion strains, locus YLR371W, strain rom2, stronger effect = lower value 0.995 | S. cerevisiae deletion strains, locus YLR384C, strain iki3, stronger effect = lower value 0.995 | S. cerevisiae deletion strains, locus YLR418C, strain cdc73, stronger effect = lower value 0.967 | S. cerevisiae deletion strains, locus YML016C, strain PPZ1, stronger effect = lower value 1.01 | S. cerevisiae deletion strains, locus YML032C, strain rad52, stronger effect = lower value 0.997 | S. cerevisiae deletion strains, locus YML120C, strain ndi1, stronger effect = lower value 0.995 | S. cerevisiae deletion strains, locus YML124C, strain tub3, stronger effect = lower value 1.01 | S. cerevisiae deletion strains, locus YMR058W, strain fet3, stronger effect = lower value 1 | S. cerevisiae deletion strains, locus YMR078C, strain ctf18, stronger effect = lower value 0.995 | S. cerevisiae deletion strains, locus YMR125W, strain sto1, stronger effect = lower value 0.992 | S. cerevisiae deletion strains, locus YMR129W, stronger effect = lower value 1.01 | S. cerevisiae deletion strains, locus YMR205C, strain PFK2, stronger effect = lower value 0.961 | S. cerevisiae deletion strains, locus YMR223W, strain ubp8, stronger effect = lower value 1.01 | S. cerevisiae deletion strains, locus YMR231W, strain pep5, stronger effect = lower value 0.998 | S. cerevisiae deletion strains, locus YMR263W, strain SAP30, stronger effect = lower value 1 | S. cerevisiae deletion strains, locus YMR307W, strain GAS1, stronger effect = lower value 0.998 | S. cerevisiae deletion strains, locus YNL067W, strain RPL9B, stronger effect = lower value 1.02 | S. cerevisiae deletion strains, locus YNL071W, strain lat1, stronger effect = lower value 1 | S. cerevisiae deletion strains, locus YNL128W, strain TEP1, stronger effect = lower value 1.02 | S. cerevisiae deletion strains, locus YNL153C, strain GIM3, stronger effect = lower value 1.01 | S. cerevisiae deletion strains, locus YNL183C, strain NPR1, stronger effect = lower value 0.955 | S. cerevisiae deletion strains, locus YNL209W, strain ssb2, stronger effect = lower value 1 | S. cerevisiae deletion strains, locus YNL233W, strain BNI4, stronger effect = lower value 1.01 | S. cerevisiae deletion strains, locus YNL248C, strain rpa49, stronger effect = lower value 0.991 | S. cerevisiae deletion strains, locus YNL250W, strain rad50, stronger effect = lower value 0.993 | S. cerevisiae deletion strains, locus YNL271C, strain bni1, stronger effect = lower value 1.01 | S. cerevisiae deletion strains, locus YNL298W, strain CLA4, stronger effect = lower value 1.01 | S. cerevisiae deletion strains, locus YNL307C, strain MCK1, stronger effect = lower value 1 | S. cerevisiae deletion strains, locus YNL322C, strain KRE1 (second series), stronger effect = lower value 0.961 | S. cerevisiae deletion strains, locus YNL322C, strain KRE1, stronger effect = lower value 1.01 | S. cerevisiae deletion strains, locus YNR049C, strain mso1, stronger effect = lower value 1.01 | S. cerevisiae deletion strains, locus YNR052C, strain pop2, stronger effect = lower value 1 | S. cerevisiae deletion strains, locus YOL006C, strain TOP1, stronger effect = lower value 1.02 | S. cerevisiae deletion strains, locus YOL012C, strain htz1 0.691 | S. cerevisiae deletion strains, locus YOL147C, strain pex11, stronger effect = lower value 1.01 | S. cerevisiae deletion strains, locus YOR001W, strain rrp6, stronger effect = lower value 1 | S. cerevisiae deletion strains, locus YOR061W, strain CKA2, stronger effect = lower value 1.01 | S. cerevisiae deletion strains, locus YOR069W, strain VPS5, stronger effect = lower value 1.02 | S. cerevisiae deletion strains, locus YOR070C, strain gyp1, stronger effect = lower value 0.994 | S. cerevisiae deletion strains, locus YOR080W, strain dia2, stronger effect = lower value 0.998 | S. cerevisiae deletion strains, locus YOR083W, strain WHI5, stronger effect = lower value 0.956 | S. cerevisiae deletion strains, locus YOR106W, strain vam3, stronger effect = lower value 0.966 | S. cerevisiae deletion strains, locus YOR136W, strain idh2, stronger effect = lower value 0.998 | S. cerevisiae deletion strains, locus YOR144C, strain elg1, stronger effect = lower value 1.01 | S. cerevisiae deletion strains, locus YOR184W, strain ser1, stronger effect = lower value 0.99 | S. cerevisiae deletion strains, locus YOR231W, strain MKK1, stronger effect = lower value 0.981 | S. cerevisiae deletion strains, locus YOR265W, strain rbl2, stronger effect = lower value 0.985 | S. cerevisiae deletion strains, locus YOR270C, strain vph1, stronger effect = lower value 1.04 | S. cerevisiae deletion strains, locus YOR290C, strain snf2, stronger effect = lower value 0.979 | S. cerevisiae deletion strains, locus YOR316C, strain cot1, stronger effect = lower value 0.994 | S. cerevisiae deletion strains, locus YPL051W, strain arl3, stronger effect = lower value 0.976 | S. cerevisiae deletion strains, locus YPL055C, strain LGE1, stronger effect = lower value 1.05 | S. cerevisiae deletion strains, locus YPL078C, strain atp4, stronger effect = lower value 0.992 | S. cerevisiae deletion strains, locus YPL106C, strain sse1, stronger effect = lower value 0.923 | S. cerevisiae deletion strains, locus YPL240C, strain hsp82, stronger effect = lower value 1 | S. cerevisiae deletion strains, locus YPL241C, strain CIN2, stronger effect = lower value 1.01 | S. cerevisiae deletion strains, locus YPL256C, strain CLN2, stronger effect = lower value 0.97 | S. cerevisiae deletion strains, locus YPR119W, strain clb2, stronger effect = lower value 0.994 | S. cerevisiae deletion strains, locus YPR141C, strain kar3, stronger effect = lower value 0.998 | S. cerevisiae deletion strains, locus YPR163C, strain tif3, stronger effect = lower value 1.01 | S. cerevisiae deletion strains, locus YPR167C, strain met16, stronger effect = lower value 0.997 | S. cerevisiae deletion strains, strain wtn01, stronger effect = lower value 0.989 | S. cerevisiae strains, strain wild type, stronger effect = lower value 1.01
